Source: PubChem BioAssay AID504329 (Southern Research Specialized Biocontainment Screening …, 2011)
Screen size: about 340,000 compounds; about 1,000 (0.29%) were called active. The list is a sample of the results. Entries with a potency or affinity are not part of this list. A number with no mark means an inactive call. Rule as the data show it: inconclusive = inhibition above about 27% without an active follow-up result; inactive = below that.

Assay: H1N1 influenza NS1A inhibitors, functional cell based assay (AID 504329)
Conditions: percent inhibition, at 12.5 µM, active compounds read high

| SMILES | inhibition [%] |
| --- | --- |
| CC(=O)O[C@H]1[C@H](O)[C@H](Oc2c(O)c(C)c3c4c2[C@@H](C)CC[C@@H]4[C@@H](C)C[C@H]3C=C(C)C)O[C@@H](C)[C@H]1O | 4.02 |
| COc1ccc(-c2nc3ccccc3c(=O)n2CC(C)C)cc1 | -17.7 |
| CCN1C(=NCCCOC(C)C)N[C@@H](CCc2ccccc2)[C@H](C(=O)NCCCOC(C)C)[C@H]1C | 7.63 |
| COc1ccc(OC)c(C(=O)N(C)C2CCCN(Cc3ccccc3F)C2)c1 (configuration not stated) | 2.52 |
| COC(=O)C1=C(c2c(C)noc2C)C[C@@H]2CC[C@H]1N2C(=O)NCCCOC(C)C | -1.03 |
| COC(=O)C1CCN(C(=O)/C=C/c2ccc(OC)cc2)CC1 | 1.45 |
| CCOc1ccccc1OCCCC(=O)ON=C(N)c1ccccc1 | -17.2 |
| COc1ccc(-c2c(NC(=O)c3ccco3)oc3ccccc3c2=O)cc1OC | 9.22 |
| CCOc1ccccc1C(=S)NC1CCCCC1 | -0.78 |
| CCOc1ccccc1OCCNC1CCCC1 | -3.47 |
| CC(C)C[C@@H]1CN=C(N)N1C[C@@H]1CCCN1C[C@@H](C(C)C)N1C[C@@H](Cc2ccccc2)N(CCCC2CCCC2)C1=N | 0.6 |
| CCOc1ccc(S(=O)(=O)Nc2ccc(C(=O)NCC(C)(C)N3CCOCC3)cc2)cc1 | -9.51 |
| O=C(O)c1cc(S(=O)(=O)O)ccc1O | -4.88 |
| O=C(O)c1cc(S(=O)(=O)Nc2ccccc2C(=O)O)ccc1O | -2.33 |
| O=C(NNC(=O)c1cc(-c2cccc(Br)c2)nc2ccccc12)c1csc(N2CCOCC2)n1 | -7.9 |
| Oc1ccc(Br)cc1/C=N/Nc1ncc(-c2ccccc2)cn1 | -1.12 |
| COc1cc([N+](=O)[O-])cc(/C=N/NC(=O)c2ccc(NC(=O)c3ccc(C)cc3)cc2)c1O | -0.59 |
| COc1cc([N+](=O)[O-])cc(/C=N/NC(=O)c2cccnc2)c1O | -13.7 |
| O=C(N/N=C/c1ccncc1)c1ccncc1 | 0.03 |
| O=C(N/N=C/c1cc2c(cc1Cl)OCO2)c1ccncc1 | -1.41 |
| COc1cc([N+](=O)[O-])cc(/C=N/NC(=O)c2cncc(Br)c2)c1O | -13.3 |
| Cc1cc(C)nc(N/N=C/c2cc(Br)ccc2O)n1 | 8.15 |
| COc1cc(/C=N/NC(=O)c2ccc(C)nc2)cc([N+](=O)[O-])c1O | -21.2 |

| SMILES | inhibition [%] |
| --- | --- |
| Cc1ccc([N+](=O)[O-])cc1S(=O)(=O)Nc1ccc(OCC(=O)N2CCOCC2)cc1 | -6.07 |
| COC(=O)c1ccccc1S(=O)(=O)NC(=O)c1ccccc1 | -2.87 |
| CCOC(=O)C1CCN(CCC(=O)Nc2ccc(Br)cc2)CC1 | -10.6 |
| CC(Sc1nnc2ccccn12)C(N)=O (configuration not stated) | 7.97 |
| Cc1ccc(S(=O)(=O)Nc2ccccc2C(=O)N2CCCCC2)cc1 | -16.7 |
| COc1ccc(C(=O)Nc2cccc(C)n2)cc1S(=O)(=O)N1CCCc2ccccc21 | 8.43 |
| CC(C)(C)OC(=O)N1C[C@H](O)C[C@H]1C(=O)OCC(=O)c1ccc([N+](=O)[O-])cc1 | 9.24 |
| CN(CC(=O)Nc1ccc(Cl)c(S(=O)(=O)N2CCOCC2)c1)C(=O)c1cccs1 | -3.85 |
| Cc1cnc(C)c(N2CCN(Cc3cn(C)nc3-c3cccc(Cl)c3)CC2)n1 | -9.06 |
| COC(=O)C(C(=O)OC)[C@@H]1C=C[C@H](C[N+](=O)[O-])N(C(C)=O)C1 | -12.3 |
| CCCOc1ccc(CNC(=O)C2CCN(c3nnc(N4CCCC4=O)s3)CC2)cc1 | -2.57 |
| Cc1ccccc1NC(=O)c1c(Cl)nc(C)c(Cl)c1C | -3.05 |
| O=C(NCc1ccncc1)C1CCC(=O)N(CCc2ccc(Cl)cc2)C1 (configuration not stated) | -3.67 |
| O=C(NCC1CCCO1)C(=O)N/N=C/c1ccc(O)c(Cl)c1 (configuration not stated) | 11.2 |
| O=C(CNC(=O)c1ccncc1)N/N=C/c1cc(Br)ccc1O | 2.02 |
| O=C(N/N=C/c1cc([N+](=O)[O-])ccc1O)c1ccncc1 | -34.5 |
| COc1ccc(C(=O)N/N=C/c2cc(Br)ccc2O)cc1OC | -6.16 |
| O=C(NCC1CCCO1)C(=O)N/N=C/c1cccc(Cl)c1 (configuration not stated) | 1.01 |
| Cc1ccc(/C=N/NC(=O)C(c2ccncc2)N2CCOCC2)cc1 (configuration not stated) | 3.83 |
| COc1ccc(Br)cc1/C=N/NC(=O)C(c1ccncc1)N1CCOCC1 (configuration not stated) | 2.7 |
| Cc1ccc(C(=O)N/N=C\c2cc3c(cc2Br)OCO3)cn1 | -7.88 |
| COC(=O)c1ccc(N2CCN(C)CC2)c(NC(=O)COc2cccc(C)c2)c1 | 8.25 |
| CC12CCC(=O)N1C(C(=O)Nc1ccccc1N1CCOCC1)CS2 (configuration not stated) | 1.95 |

| SMILES | inhibition [%] |
| --- | --- |
| O=C(CCCC(=O)Nc1ccc(Br)cc1)N/N=C/c1ccccc1 | -7.56 |
| CNC(=S)NN=C(C)CCCC(C)=NNC(=S)NC | -24.1 |
| O=C1c2cccc([N+](=O)[O-])c2C(=O)N1C1CCCCC1 | -11.8 |
| CN1CCN(C(=O)CNC(=O)C23CC4CC(CC(C4)C2)C3)CC1 | -0.78 |
| O=C(N/N=C/c1coc2ccc(Cl)cc2c1=O)c1ccncc1 | 2.11 |
| O=C(N/N=C/c1ccc(Cl)cc1Cl)c1ccncc1 | -7.47 |
| O=C(N/N=C/c1cccnc1)c1cccc(Cl)c1 | -19.1 |
| O=C(N/N=C/c1cc(Cl)ccc1O)c1ccc(Br)cc1 | -2.86 |
| COc1ccc(/C=C(\NC(=O)c2ccco2)C(=O)N2CCOCC2)cc1 | 10.3 |
| CCN(CC)Cc1cc(C(C)(C)C)cc(N2CCOCC2)c1O | 3.29 |
| CCc1cc(=O)[nH]c(SCCc2ccccc2)n1 | 1.92 |
| O=C(NC1CCCC1)C1CCCN1C(=O)Nc1ccccc1 (configuration not stated) | 7.61 |
| CCOc1cccc(-c2c(C(=O)N/N=C(\C)c3ccncc3)nnn2-c2nonc2N)c1 | 0.12 |
| CCOc1cccc(-c2c(C(=O)N/N=C(\C)c3cccnc3)nnn2-c2nonc2N)c1 | -0.26 |
| N=C1c2ccccc2CN1NC(=O)c1ccc(Br)o1 | -1.62 |
| Cc1ccc(Nc2c([N+](=O)[O-])ccc3nonc23)c(C)c1 | 24.2 |
| O=[N+]([O-])c1cccc(Nc2c([N+](=O)[O-])ccc3nonc23)c1 | 11.8 |
| COc1ccccc1CNC(=O)CSC1=NCCS1 | -11.3 |
| CSc1ccccc1OCc1cc(C(=O)NCCN2CCCC(O)C2)no1 (configuration not stated) | 14.2 |
| CC(NC(=O)COC(=O)C12CC3CC(CC(Br)(C3)C1)C2)c1ccccc1 (configuration not stated) | 4.11 |
| O=C(N/N=C/c1c(O)ccc2ccccc12)c1ccc(Br)o1 | -3.25 |
| O=C(N/N=C/c1cccc2ccccc12)c1cccnc1 | -1.84 |
| O=C(N/N=C/c1c(O)ccc2ccccc12)c1cccc(C(F)(F)F)c1 | 5.26 |

| SMILES | inhibition [%] |
| --- | --- |
| O=C(N/N=C\c1c(O)ccc2ccccc12)c1cncc(Br)c1 | -2.66 |
| CCOc1ccc2ccccc2c1/C=N/NC(=O)c1ccncc1 | -4.1 |
| O=C(NN=Cc1c(O)ccc2ccccc12)c1ccc2c(c1)OCO2 | 3.47 |
| O=C(N/N=C\c1c(O)ccc2ccccc12)c1ccc(O)cc1 | 3.55 |
| Cc1ccc(C(=O)N/N=C/c2c(O)ccc3ccccc23)cn1 | -7.55 |
| COc1ccc(-c2nnnn2-c2ccc(F)cc2F)cc1 | -3.82 |
| COP(=O)(OC)C1(O)C(=O)Nc2ccc(Br)cc21 (configuration not stated) | -4.97 |
| Nc1c(C(=O)NCc2ccc3c(c2)OCO3)nnn1Cc1ccc(Br)cc1 | 1.55 |
| N#CC(Cc1ccccc1)(Cc1ccccc1)C(=O)NN | -3.45 |
| COC1CCCCC1NS(=O)(=O)c1ccccc1 (configuration not stated) | 1.39 |
| CCCCC(=O)NC(c1cccc([N+](=O)[O-])c1)c1ccc2cccnc2c1O (configuration not stated) | 17.2 |
| CC(C)C(=O)NC(c1ccco1)c1ccc2cccnc2c1O (configuration not stated) | 23.1 |
| CC(=O)NC(c1ccc(C(C)C)cc1)c1ccc2cccnc2c1O (configuration not stated) | -6.08 |
| CC(C)C(=O)NC(c1cccc([N+](=O)[O-])c1)c1ccc2cccnc2c1O (configuration not stated) | 17.9 |
| CC(=O)NC(c1ccc2ccccc2c1)c1ccc2cccnc2c1O (configuration not stated) | 23.8 |
| COc1ccc(C(NC(C)=O)c2ccc3cccnc3c2O)c(OC)c1 (configuration not stated) | 20.8 |
| C=CCNC(=O)c1onc(CSc2ccc(F)cc2)c1C(=O)NCC=C | 8.73 |
| CCOCCc1nnc(NC(=O)C2CC(=O)N(c3ccc(OCC)cc3)C2)s1 (configuration not stated) | -1.86 |
| C[C@@H]1CC[C@@]2(O[C@H](CCO)C[C@H](O)[C@H]2O)O1 | -1.57 |
| CCCSc1nc(-c2ccccc2)cc(C(F)(F)F)c1C#N | -2.3 |
| COc1ccc(N2CCN(C(=O)Cc3ncc(C(F)(F)F)cc3Cl)CC2)cc1 | -8.89 |
| O=C(O)c1ccc(NS(=O)(=O)c2ccc3c(c2)C2C=CCC2C(c2ccccc2F)N3)cc1 (configuration not stated) | 18.1 |
| COc1ccc(NS(=O)(=O)c2ccc3c(c2)[C@H]2C=CC[C@H]2[C@@H](c2ccc(C(=O)O)cc2)N3)cc1 | 24.1 |
